Growth data for 40 molecules are collected here from PubChem BioAssay (NCI).

The panel holds about 83,000 compounds, 20% with a hit somewhere; the sample as a whole holds those more often.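 The test compound was applied at a single concentration to cells in 96-well plates for 48 hours, and percent growth was recorded.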 Unmarked numbers belong to inactive results. Active and inactive are the calls of the source. The calls were made as follows: active = growth percent below 10; inactive = the rest.

The test concerns NCI-H23 lung. The experiment in a line: NCI-60 one-dose screen, 48 h (100 = growth as untreated, 0 = no growth, -100 = all killed). Particulars: 10 µM unless noted.
With `COc1ccc(OC)c(/C=N/Nc2ncnc3c2c(C)nn3C)c1`, the growth was 106%.

For `Cc1c[n+](Cc2ccc3ccccc3c2)cn1Cc1ccc2ccccc2c1`, the growth was 27.7%.

For `COc1cc(OC)c(/C=C/C(=O)c2c(OC)cccc2OC)c(OC)c1`, the growth was -22% (active).

`COC(=O)c1c(C)nc(C)c2c1C(=O)C(Br)=C(NCc1ccccc1)C2=O`: the growth is 5.25% (active).

Consider `CCNCCNc1cc(-c2ccc(C(F)(F)F)cc2)c(C#N)c2nc3ccccc3n12`, for which the growth is -83.7% (active).

Regarding `CSc1nc2ccccc2cc1/C=[N+](\[O-])c1ccccc1`, the growth was 70%.

For the molecule `CC(=O)Oc1ccc(N2C(=O)C(Cl)=C(Nc3cccc(C(F)(F)F)c3)C2=O)cc1`, the growth is 100%.

Take `CC(=O)Oc1ccc(C)cc1C`: the growth was 103%.

Regarding `O=C(Nc1ccc(Oc2cccc(Cl)c2)c(Cl)c1)c1cnccn1`, the growth was 46.1%.

Consider `CCC(=O)Oc1ccc(-c2ccccc2)cc1Br`, for which the growth is 101%.

In the case of `CCN(CC)CC(O)COc1c(Br)c(Br)c(Br)c2c1OC(C)(C)C2` (stereo not given), the growth is 96.1%.

Take `Fc1cc2c(cc1Cl)N(c1ncnc3ccc(-c4ccc5n[nH]nc5c4)cc13)CC2`: the growth was 79.6%.

Regarding `Nc1c(C(=O)Nc2ccncc2)sc2nc3c(cc12)C(O)CCC3` (stereo not given), the growth is 93.3%.

As to `CCOC(=O)c1cc2c(n1Cc1cc(OC)c(OC)c(OC)c1)-c1nc(N)sc1CCC2`, the growth is 62.9%.

In the case of `Cc1ccc(Nn2c(SCC(=O)Nc3nc(-c4ccccc4)cs3)nc(C)c2C)cc1`, the growth is 39.4%.

With `O=C(NCc1ccc(Cl)cc1Cl)C1CCC(=O)N1c1cccs1` (stereo not given), the growth is 91%.

For `COc1cc(C2c3cc(OC(C)=O)c(OC)cc3CC3C(=O)OCC32)ccc1OC(C)=O` (stereo not given), the growth was 105%.

With `CCOC(=O)c1ccc(NC(=O)c2nc(-c3cc(OC)c(OC)c(OC)c3)n(-c3ccc(Cl)cc3)n2)cc1`, the growth was 91.3%.

In the case of `Cc1nc2sc(C(=O)Nc3cccc(Br)c3)c(N)c2cc1C(O)c1ccccc1` (stereo not given), the growth was 25.1%.

With `OB1OCc2cc(/C=C/c3cccc(C(F)(F)F)c3)ccc21`, the growth is 21.6%.

Consider `COC(=O)[C@@H](CCCCNC(=O)[C@]12CCC(C)(C)C[C@@H]1C1=CC[C@@H]3[C@@]4(C)C/C(=C/c5ccco5)C(=O)C(C)(C)[C@@H]4CC[C@@]3(C)[C@]1(C)CC2)NC(=O)[C@]12CCC(C)(C)C[C@@H]1C1=CC[C@@H]3[C@@]4(C)C/C(=C/c5ccco5)C(=O)C(C)(C)[C@@H]4CC[C@@]3(C)[C@]1(C)CC2`, for which the growth is 106%.

For `COc1c(C(=O)Nc2ccc(C)c(Br)c2)ccc2ccccc12`, the growth is 90.6%.

As for `COC(=O)CC[C@@H]1O[C@@H](c2cccc(C(F)(F)F)c2)[C@@H](O)[C@H]1O`, the growth is 94.2%.

Regarding `COc1ccc(/C=C(\C#N)n2nnc3cc(F)c(F)cc32)cc1`, the growth was 74.7%.

With `CCCC/C(CC)=N\NS(=O)(=O)c1ccc([N+](=O)[O-])cc1`, the growth was 95.9%.

Take `CCC(C(=O)[C@@H](C)[C@@H](O)[C@H](C)[C@@H]1O[C@@H]([C@@H](CC)C(=O)ONC(=O)c2ccccc2)CC[C@@H]1C)[C@H]1O[C@]2(C=CC(=O)[C@]3(CC[C@@](C)([C@H]4CC[C@](O)(CC)[C@H](C)O4)O3)O2)[C@H](C)C[C@@H]1C` (stereo not given in full): the growth was -49.7% (active).

As for `COC(=O)[C@]12CCC(C)(C)C[C@H]1[C@H]1/C(=N/OCCc3nn[nH]n3)C[C@@H]3[C@@]4(C)CC[C@H](OC(C)=O)C(C)(C)[C@@H]4CC[C@@]3(C)[C@]1(C)CC2`, the growth is 28.4%.

On to `N#CC(C#N)N=Nc1ccc(Br)cc1`, for which the growth is 24.6%.

With `CCOC(=O)NC(C)C`, the growth is 106%.

As for `CCCNC(=O)Nc1ccc2cc3ccc(NC(=O)NCCC)cc3nc2c1`, the growth is 86.4%.

On to `C=CCN=c1sc2c(n1NC(=O)c1cc3ccc1CCc1ccc(cc1)CC3)C(=O)c1ccccc1C2=O`, for which the growth is -34.1% (active).

Regarding `Cc1ccc2c(n1)C(=O)C(Br)=C(CC(C)C)C2=O`, the growth was 98.6%.

On to `CC(C)COc1nc2c(c(=O)n(C)c(=O)n2C)n1C`, for which the growth is 98.5%.

Turning to `Cc1ccccc1/C=C/C(=O)c1cccc(OCCCCOc2cccc(C(=O)/C=C/c3ccccc3C)c2)c1`, the growth was 94.6%.

Take `COc1ccc2cc1Oc1ccc(cc1)C[C@H]1c3c(cc4c(c3Oc3cc5c(cc3OC)CCN(C)[C@@H]5C2)OCO4)CCN1C`: the growth is 75.9%.

`CCOC(=O)c1csc(NC(=O)COc2ccc(/C=C3\Oc4ccccc4C3=O)cc2)n1`: the growth is 86.5%.

As to `CC(C)C1=NOC(=O)C1=Cc1cn(-c2ccccc2)nc1-c1ccc(F)cc1`, the growth is 95.6%.

Take `CCOC(=O)C/C(=N\Nc1cc(=O)[nH]c2ccc(Br)cc12)C(=O)OCC`: the growth is 91.2%.

`Cc1cc(=O)n(C(=O)Nc2ccccc2Cl)c2cc(O)ccc12`: the growth is 98.6%.

`CSc1nnc(-c2cc3c([nH]c4ccccc43)c(-c3cccc(O)c3)n2)n1-c1ccccc1`: the growth was 55.1%.
